# Values joined by “and” are separate entries in the source; they are usually repeats but may differ in a detail not shown here. Equal values may be shown once. Inconclusive results are not listed. A structure can be active in one record and inactive in another. Active and inactive are the calls of the source.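 The calls were made as follows, unless noted: active = normalized viability below 100% at a tested concentration; inactive = the rest.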
# Tests used:
# [1] = viability loss in pontine glioma line – cell-based, SU-DIPG-XXV, MIPE5.0, CellTiter-Glo, qHTS, dose response (AID 1347065; cut-off not given, nearly all actives have AC50 up to about 26 µM;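 also: cells exposed to compound for 48 hours before ATP readout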); conditions: CellTiter-Glo ATP luminescence
# [2] = growth inhibition of DIPG cells – cell-based, MIPE4.0 library, CellTiter-Glo luminescence, qHTS (AID 1347066; cut-off not given, nearly all actives have AC50 up to about 30 µM;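 also: cells exposed to compound for 48 hours before readout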); conditions: SU-DIPG-VI viability, CellTiter-Glo ATP luminescence
# [3] = JHH-DIPG-1 glioma cell viability, MIPE5.0 library, CellTiter-Glo luminescence, qHTS (AID 1347067; cut-off not given, nearly all actives have AC50 up to about 26 µM;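 also: cells exposed to compound for 48 hours before readout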); conditions: JHH-DIPG-1 glioma viability, CellTiter-Glo ATP luminescence
# [4] = growth inhibition of DIPG cells – cell-based, MIPE5.0 library, qHTS (AID 1347068; cut-off not given, nearly all actives have IC50 up to about 30 µM); conditions: SU-DIPG-XXV viability
# [5] = MELAS cybrid and Rieske KO viability enhancers – cell-based, MELAS cybrids, Rieske KO mouse fibroblasts, CellTiter-Glo, primary screen (AID 1508586;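 active = mean z-score across replicates of 1.96 or higher in either the MELAS or the Rieske mutant cell line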;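 also: z relative to plate mean and SD of compound and empty wells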); conditions: low glucose
# [6] = target: NAD(+) hydrolase SARM1 (Homo sapiens) (UniProt Q6SZW1); assay: blocking NAD cleavage by SARM1 SAM-TIR – cell lysate, NAD-Glo luminescence (AID 1508614;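 active = compound whose remaining NAD level is above about 45 nM, limit read from the data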;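 also: higher remaining NAD means stronger inhibition of SARM1 NADase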); conditions: SAM-TIR HEK293T lysate NADase, at 1 µM, stronger effect = higher value
# [7] = galactose survival enhancers in mitochondrial complex I cybrids – cell-based, galactose medium, ATP luminescence, primary screen (AID 1645843;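 active = z-score of at least 1.8 in each of two replicates, scored against plate mean and spread of sample wells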;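 also: positive z means more ATP and so rescue of galactose-driven cybrid death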); conditions: complex I mutant cybrid cells, 72 h, stronger effect = higher value
# [8] = blockers of cellular phospholipid synthesis – cell-based, LOPAC library, screen 4, primary screen (AID 1347384; call rule not given here); conditions: animal cells, phospholipid biosynthesis inhibition screen; at 10 µM
# [9] = compounds altering HSF1 focus formation in cells – imaging, Selleck Cancer Library (AID 1347162; in the data active = plate-normalised HSF1 focus index below about 0.46); conditions: human cells, HSF1 nuclear foci imaging, at 10 µM; SSMD: measured here: HSF1 foci SSMD mean; cell count: measured here: cell number; plate-normalised HSF1 focus index: stronger effect = lower value
# [10] = drug combination growth inhibition, ovarian cancer – cell-based, oncology-focused library, rucaparib conditional, profiling panel (AID 1508598); conditions: patient-derived ovarian cancer cells, CellTiter-Glo viability, 144 h, stronger effect = lower value
# [11] = target: Mitogen-activated protein kinase 7 (Homo sapiens) (UniProt Q13164); assay: Gal4-ERK5 driven luciferase induction – cell-based, HTS, primary screen (AID 1508626;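 active = luciferase signal above three times the same-plate solvent-only control wells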;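 also: luciferase driven by Gal4-ERK5 fusion binding five Gal4 sites before minimal TATA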); conditions: HeLa Gal4-ERK5 transactivation, 18 h, at 5 µM, stronger effect = higher value
# [12] = growth inhibition, single agent or in combination, cell-based, chromothripsis tumors, cisplatin or BGB combos (AID 1671449; in the data active = inhibition above about 80%;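 also: cells exposed for 96 hours; 0% = vehicle DMSO and 100% = killing by high DMSO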); conditions: LFS_MB_P medulloblastoma cells
# [13] = growth inhibition, single agent and combos, cell-based, chromothripsis tumors, cisplatin or BGB combos (AID 1671450; in the data active = inhibition above about 80%;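 also: cells exposed to compound for four days; 0% = vehicle DMSO and 100% = cell killing by high DMSO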); conditions: HDN33 neuroblastoma cells, stronger effect = higher value
# [14] = growth inhibition, single agents and combos, ICB984, cell-based, cisplatin or BGB combos, synergistic combos for chromothripsis tumors (AID 1671451; call rule not given here;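 also: cells exposed for 96 hours before readout; 0% = vehicle DMSO and 100% = killing by high DMSO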); conditions: ICB984 medulloblastoma cells, drug combinations, stronger effect = higher value
# [15] = growth inhibition, single agents and combos, LFS_MB_1R, cell-based, cisplatin or BGB combos, synergistic combos for chromothripsis tumors (AID 1671452; in the data active = inhibition above about 80%;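 also: cells exposed for 96 hours before readout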); conditions: LFS_MB_1R medulloblastoma cells, stronger effect = higher value
# [16] = growth inhibition, single agents and combos, HTB85, cell-based, BGB or cisplatin IC20 combos, synergistic combos for chromothripsis tumors (AID 1671453; in the data active = inhibition above about 80%;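 also: cells exposed for 96 hours before readout; 0% = vehicle DMSO and 100% = high DMSO killing control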); conditions: HTB85 osteosarcoma cells, drug combinations, stronger effect = higher value
# [17] = growth inhibition, single agents and combos, CRL2098, cell-based, BGB or cisplatin IC20 combos, synergistic combos for chromothripsis tumors (AID 1671454; in the data active = inhibition above about 80%;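 also: cells exposed for 96 h before readout; 0% = vehicle DMSO and 100% = killing by high DMSO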); conditions: CRL2098 osteosarcoma cells, drug combinations, stronger effect = higher value
# [18] = growth inhibition, single agents and combos, HD-MB03, cell-based, BGB or cisplatin IC20 combos, synergistic combos for chromothripsis tumors (AID 1671455; in the data active = inhibition above about 83%;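 also: 0% = vehicle DMSO and 100% = high DMSO as cytotoxic control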); conditions: HD-MB03 medulloblastoma cells, stronger effect = higher value
# [19] = MELAS cybrid survival, CellTiter-Glo 48 h, stronger effect = higher value
# [20] = Rieske KO mouse fibroblast survival, CellTiter-Glo 72 h
# [21] = measured here: combination with BGB IC40, at 0.05 µM
# NAD(+) hydrolase SARM1 (Homo sapiens), sequence (Q6SZW1 whole entry, looked up): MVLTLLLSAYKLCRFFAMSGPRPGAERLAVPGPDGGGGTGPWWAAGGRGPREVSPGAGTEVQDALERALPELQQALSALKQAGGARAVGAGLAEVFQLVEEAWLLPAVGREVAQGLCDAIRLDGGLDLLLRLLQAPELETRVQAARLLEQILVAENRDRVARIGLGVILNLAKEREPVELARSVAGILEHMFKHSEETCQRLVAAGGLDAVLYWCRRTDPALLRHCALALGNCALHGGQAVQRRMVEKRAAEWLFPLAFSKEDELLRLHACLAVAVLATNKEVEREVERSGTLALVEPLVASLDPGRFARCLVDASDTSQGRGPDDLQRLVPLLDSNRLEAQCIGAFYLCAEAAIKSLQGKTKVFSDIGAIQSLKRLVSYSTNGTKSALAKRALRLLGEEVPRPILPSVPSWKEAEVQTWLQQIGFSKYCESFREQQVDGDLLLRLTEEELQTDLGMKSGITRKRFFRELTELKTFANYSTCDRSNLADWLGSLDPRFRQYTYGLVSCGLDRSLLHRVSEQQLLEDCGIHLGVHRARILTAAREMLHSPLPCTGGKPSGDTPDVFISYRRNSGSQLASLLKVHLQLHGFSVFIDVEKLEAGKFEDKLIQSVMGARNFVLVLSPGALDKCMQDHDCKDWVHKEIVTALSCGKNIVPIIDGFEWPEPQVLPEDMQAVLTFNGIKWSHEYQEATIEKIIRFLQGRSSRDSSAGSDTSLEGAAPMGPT
# Mitogen-activated protein kinase 7 (Homo sapiens), sequence (Q13164 whole entry, looked up, the tested form may be a part): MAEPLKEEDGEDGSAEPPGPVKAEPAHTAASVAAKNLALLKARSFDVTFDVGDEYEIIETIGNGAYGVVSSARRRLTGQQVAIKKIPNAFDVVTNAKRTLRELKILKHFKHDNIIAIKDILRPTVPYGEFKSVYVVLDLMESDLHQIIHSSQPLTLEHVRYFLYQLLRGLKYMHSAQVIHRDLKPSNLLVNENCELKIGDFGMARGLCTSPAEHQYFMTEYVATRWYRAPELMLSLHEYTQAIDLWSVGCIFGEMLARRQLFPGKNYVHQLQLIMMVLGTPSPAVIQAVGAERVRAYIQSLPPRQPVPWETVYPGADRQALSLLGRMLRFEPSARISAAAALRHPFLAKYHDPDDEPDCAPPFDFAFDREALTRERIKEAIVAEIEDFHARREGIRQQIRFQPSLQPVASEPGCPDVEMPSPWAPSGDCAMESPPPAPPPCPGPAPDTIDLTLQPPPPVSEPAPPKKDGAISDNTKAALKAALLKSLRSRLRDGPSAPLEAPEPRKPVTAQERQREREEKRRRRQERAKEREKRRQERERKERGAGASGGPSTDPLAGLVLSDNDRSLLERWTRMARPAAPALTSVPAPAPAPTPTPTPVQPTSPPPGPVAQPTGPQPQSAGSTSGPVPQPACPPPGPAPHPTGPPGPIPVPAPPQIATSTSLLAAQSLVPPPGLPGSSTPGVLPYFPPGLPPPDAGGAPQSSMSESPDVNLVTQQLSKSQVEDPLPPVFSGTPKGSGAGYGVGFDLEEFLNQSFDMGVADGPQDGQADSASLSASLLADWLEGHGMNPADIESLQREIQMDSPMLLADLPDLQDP
structure (smiles),measurement,setting,value
CCC1=C(C)CN(C(=O)NCCc2ccc(S(=O)(=O)NC(=O)NC3CCC(C)CC3)cc2)C1=O (stereo not drawn),outcome,[1],inactive
same,outcome,[2],inactive
same,outcome,[3],inactive
same,outcome,[4],inactive
same,z-score,[5]; [19],-0.439 (inactive) and 0.644 (inactive) and 0.245
same,z-score,[5]; [20],0.486 and 0.124 and 2.28
same,remaining NAD,[6],10 nM (inactive)
same,z-score,[7],2.29 (active) and 6.57 (active) and 1.99 (inactive)
Oc1ccc(C2CNCCc3c2cc(O)c(O)c3Cl)cc1 (stereo not drawn),outcome,[1],inactive
same,outcome,[2],inactive
same,outcome,[3],inactive
same,outcome,[4],inactive
same,outcome,[8],inactive
same,z-score,[5]; [19],0.526 (inactive) and 0.283 (inactive)
same,z-score,[5]; [20],-0.363 and -0.533
same,remaining NAD,[6],10 nM (inactive)
N#Cc1ccc(C(c2ccc(C#N)cc2)n2cncn2)cc1,outcome,[1],inactive
same,outcome,[2],inactive
same,outcome,[3],inactive
same,outcome,[4],inactive
same,SSMD,[9],2
same,cell count,[9],6610
same,plate-normalised HSF1 focus index,[9],1.1 (inactive)
same,z-score,[5]; [19],-0.0811 (inactive) and 0.894 (inactive) and -0.0703 (inactive)
same,z-score,[5]; [20],-0.000166 and 0.656 and -0.338
same,viability,"[10]; at 0.000305 µM, OCI-C5x cells, with rucaparib 10 µM, 100% = cells with rucaparib alone",117% (inactive)
same,viability,"[10]; at 0.000305 µM, OCI-C5x cells, without rucaparib",101% (inactive)
same,viability,"[10]; at 0.000305 µM, OCI-P5x cells, with rucaparib 20 µM, 100% = cells with rucaparib alone",94% (active)
same,viability,"[10]; at 0.000305 µM, OCI-P5x cells, without rucaparib",91% (active)
same,viability,"[10]; at 0.00122 µM, OCI-C5x cells, with rucaparib 10 µM, 100% = cells with rucaparib alone",116% (inactive)
same,viability,"[10]; at 0.00122 µM, OCI-C5x cells, without rucaparib",113% (inactive)
same,viability,"[10]; at 0.00122 µM, OCI-P5x cells, with rucaparib 20 µM, 100% = cells with rucaparib alone",104% (inactive)
same,viability,"[10]; at 0.00122 µM, OCI-P5x cells, without rucaparib",94.3% (active)
same,viability,"[10]; at 0.00488 µM, OCI-C5x cells, with rucaparib 10 µM, 100% = cells with rucaparib alone",114% (inactive)
same,viability,"[10]; at 0.00488 µM, OCI-C5x cells, without rucaparib",107% (inactive)
same,viability,"[10]; at 0.00488 µM, OCI-P5x cells, with rucaparib 20 µM, 100% = cells with rucaparib alone",104% (inactive)
same,viability,"[10]; at 0.00488 µM, OCI-P5x cells, without rucaparib",97.8% (active)
same,viability,"[10]; at 0.0195 µM, OCI-C5x cells, with rucaparib 10 µM, 100% = cells with rucaparib alone",117% (inactive)
same,viability,"[10]; at 0.0195 µM, OCI-C5x cells, without rucaparib",112% (inactive)
same,viability,"[10]; at 0.0195 µM, OCI-P5x cells, with rucaparib 20 µM, 100% = cells with rucaparib alone",109% (inactive)
same,viability,"[10]; at 0.0195 µM, OCI-P5x cells, without rucaparib",106% (inactive)
same,viability,"[10]; at 0.0781 µM, OCI-C5x cells, with rucaparib 10 µM, 100% = cells with rucaparib alone",123% (inactive)
same,viability,"[10]; at 0.0781 µM, OCI-C5x cells, without rucaparib",102% (inactive)
same,viability,"[10]; at 0.0781 µM, OCI-P5x cells, with rucaparib 20 µM, 100% = cells with rucaparib alone",106% (inactive)
same,viability,"[10]; at 0.0781 µM, OCI-P5x cells, without rucaparib",105% (inactive)
same,viability,"[10]; at 0.313 µM, OCI-C5x cells, with rucaparib 10 µM, 100% = cells with rucaparib alone",117% (inactive)
same,viability,"[10]; at 0.313 µM, OCI-C5x cells, without rucaparib",106% (inactive)
same,viability,"[10]; at 0.313 µM, OCI-P5x cells, with rucaparib 20 µM, 100% = cells with rucaparib alone",104% (inactive)
same,viability,"[10]; at 0.313 µM, OCI-P5x cells, without rucaparib",108% (inactive)
same,viability,"[10]; at 1.25 µM, OCI-C5x cells, with rucaparib 10 µM, 100% = cells with rucaparib alone",107% (inactive)
same,viability,"[10]; at 1.25 µM, OCI-C5x cells, without rucaparib",104% (inactive)
same,viability,"[10]; at 1.25 µM, OCI-P5x cells, with rucaparib 20 µM, 100% = cells with rucaparib alone",108% (inactive)
same,viability,"[10]; at 1.25 µM, OCI-P5x cells, without rucaparib",107% (inactive)
same,viability,"[10]; at 5 µM, OCI-C5x cells, with rucaparib 10 µM, 100% = cells with rucaparib alone",113% (inactive)
same,viability,"[10]; at 5 µM, OCI-C5x cells, without rucaparib",128% (inactive)
same,viability,"[10]; at 5 µM, OCI-P5x cells, with rucaparib 20 µM, 100% = cells with rucaparib alone",112% (inactive)
same,viability,"[10]; at 5 µM, OCI-P5x cells, without rucaparib",104% (inactive)
same,remaining NAD,[6],10 nM (inactive)
same,z-score,[7],0.515 (inactive) and 0.315 (inactive)
N[C@@H](Cc1ccc(O)c(O)c1)C(=O)O,outcome,[1],inactive
same,outcome,[2],inactive
same,outcome,[3],inactive
same,outcome,[4],inactive
same,outcome,[8],inactive
same,z-score,[5]; [19],-0.394 (inactive) and -0.26 (inactive)
same,z-score,[5]; [20],0.117 and -1.12
same,remaining NAD,[6],10 nM (inactive)
same,luciferase signal,[11],72 AU (inactive)
same,z-score,[7],-0.965 (inactive) and -1.59 (inactive)
Nc1[nH]c(=O)ncc1F,outcome,[1],inactive
same,outcome,[2],inactive
same,outcome,[3],inactive
same,outcome,[4],inactive
same,z-score,[5]; [19],-0.163 (inactive) and 0.671 (inactive)
same,z-score,[5]; [20],0.841 and -0.221
same,remaining NAD,[6],10 nM (inactive)
same,z-score,[7],0.61 (inactive)
same,inhibition,"[12]; at 0.5 µM, stronger effect = higher value",35.6% (inactive)
same,inhibition,"[12]; measured here: combination with BGB IC20, at 0.005 µM",-27.5%
same,inhibition,"[12]; measured here: combination with BGB IC40, at 0.005 µM",-28.3%
same,inhibition,[12]; [21],-22%
same,inhibition,"[12]; measured here: combination with cisplatin, at 0.5 µM, stronger effect = higher value",56.8%
same,inhibition,"[12]; measured here: combination with cisplatin, at 5 µM, stronger effect = higher value",-29.9%
same,inhibition,"[13]; BGB combo, at 5 µM",-19.9%
same,inhibition,[13]; at 0.5 µM,-18.6% (inactive)
same,inhibition,"[13]; cisplatin combo, at 5 µM",-41.9%
same,inhibition,"[13]; measured here: with BGB IC20 combination, at 0.5 µM",-4.48%
same,inhibition,"[13]; measured here: with cisplatin IC20 combination, at 0.5 µM",-14.6%
same,inhibition,"[13]; single agent, at 5 µM",9.06%
same,inhibition,"[14]; BGB IC20 combo, at 0.005 µM",-28.5%
same,inhibition,"[14]; BGB IC40 combo, at 0.005 µM",-43.6%
same,inhibition,"[14]; BGB IC40 combo, at 0.05 µM",-8.87%
same,inhibition,[14]; at 0.5 µM,-40.6% (inactive)
same,inhibition,"[14]; cisplatin combo, at 0.05 µM",-8.87%
same,inhibition,"[14]; cisplatin combo, at 0.5 µM",-57.1%
same,inhibition,"[14]; cisplatin combo, at 5 µM",-45.6%
same,inhibition,"[14]; measured here: 5 uM single agent, at 5 µM",-3.48%
same,inhibition,[15]; at 0.5 µM,-37.2% (inactive)
same,inhibition,[15]; [21],-0.509%
same,inhibition,"[15]; measured here: combination with cisplatin, at 0.5 µM",-34.6%
same,inhibition,"[15]; measured here: combination with cisplatin, at 5 µM",-0.132%
same,inhibition,[16]; at 0.5 µM,-19.7% (inactive)
same,inhibition,"[16]; measured here: with BGB IC20, at 0.5 µM",-43%
same,inhibition,"[16]; measured here: with BGB IC20, at 5 µM",-34%
same,inhibition,"[16]; measured here: with cisplatin IC20, at 0.5 µM",-6.71%
same,inhibition,"[16]; measured here: with cisplatin IC20, at 5 µM",-6.3%
same,inhibition,"[16]; single agent, at 5 µM",-19.7%
same,inhibition,[17]; at 0.5 µM,-73.3% (inactive)
same,inhibition,"[17]; measured here: combination with BGB at IC20, at 0.5 µM",-56.9%
same,inhibition,"[17]; measured here: combination with cisplatin at IC20, at 0.5 µM",-90.3%
same,inhibition,[18]; at 0.5 µM,5.78% (inactive)
same,inhibition,"[18]; measured here: combo with BGB at IC20, at 0.5 µM",2.74%
same,inhibition,"[18]; measured here: combo with cisplatin at IC20, at 0.5 µM",10.4%

# Reference: PubChem BioAssay
